Results filed as inconclusive are left out. A call without a number means that no potency is given here. The source made the active and inactive calls. Unless noted, calls come from the whole dose curve; as a rule, active = well fitted activation curve with a large enough effect in the repeat runs; inconclusive = weak or mixed curves; inactive = no such curve, though single readings can be large or run the other way. Non-standard residues stand in square brackets, D forms with d. Residues, ends and D or L forms follow the SMILES beside them. pGlu = O=C1CC[C@@H](C(=O)O)N1
Test: qHTS assay for small molecule agonists of the p53 signaling pathway (AID 651631; calls by dose curve)
Conditions: HCT-116 p53RE-bla reporter, beta-lactamase FRET ratio, 16 h; series mostly up to 73.3 µM
Procedure, shortened: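 Beta-lactamase reporter activity under p53 response elements was quantified in HCT-116 cells by FRET fluorescence, following 16 h incubation with test compounds at 37 °C and 2 h substrate development at room temperature.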
Note: nearly all actives have a fitted effect of over 15% in size.

Row | SMILES | Potency
1 | Cc1ncc(C[n+]2csc(CCOP(=O)(O)OP(=O)(O)O)c2C)c(N)n1 | inactive
2 | NCCCC[C@H](N)C(=O)O | inactive
3 | CNCC(O)c1ccc(OC(=O)C(C)(C)C)c(OC(=O)C(C)(C)C)c1 (configuration not stated) | inactive

Test: qHTS assay for small molecules that induce genotoxicity in human embryonic kidney cells expressing luciferase-tagged ATAD5 (AID 651632)
Conditions: HEK293T ATAD5-luciferase induction, 16 h; series mostly up to 83.3 µM
Procedure, shortened: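 Luminescent reporter readout, HEK293T ATAD5-luc line: 16 hr drug exposure (37C, 5% CO2) followed by Amplite, 30 min RT.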

Row | SMILES | Potency
4 | COc1cc2c(cc1OC)[C@@H](c1ccccc1)CN(C)CC2 | inactive
5 | CCC(Cc1c(I)cc(I)c(O)c1I)C(=O)O (configuration not stated) | inactive
6 | CC(=O)Oc1cccc(C(=O)O)c1OC(C)=O | inactive
7 | O=C(NNCS(=O)(=O)O)c1ccncc1 | inactive
8 | CO/N=C(\C(=O)N[C@@H]1C(=O)N2C(C(=O)O)=C(CSC(=O)c3ccco3)CS[C@H]12)c1csc(N)n1 | inactive
9 | O=c1[nH]cnc2[nH]cc(CN3CCCCC3)c12 | inactive
10 | CO/N=C(\C(=O)N[C@@H]1C(=O)N2C(C(=O)OCOC(=O)C(C)(C)C)=C(/C=C\c3scnc3C)CS[C@H]12)c1csc(N)n1 | inactive
11 | CCCC(=O)O[C@]1(C(=O)COC(C)=O)CC[C@H]2[C@@H]3C[C@H](F)C4=CC(=O)C=C[C@]4(C)[C@@]3(F)[C@@H](O)C[C@@]21C | inactive
12 | CCCc1ccc(C(=O)O)cc1 | inactive
13 | CC1(C)S[C@@H]2[C@H](NC(=O)C(C(=O)Oc3ccc4c(c3)CCC4)c3ccccc3)C(=O)N2[C@H]1C(=O)O (some centres not stated) | inactive
14 | CO[C@@]1(NC(=O)C2SC(=C(C(N)=O)C(=O)O)S2)C(=O)N2C(C(=O)O)=C(CSc3nnnn3C)CS[C@@H]21 (some centres not stated) | inactive
15 | O=C1CCC(=O)N1CO | inactive
16 | C[C@@H](O)[C@H]1C(=O)N2C(C(=O)[O-])=C(SC3Cn4cnc[n+]4C3)[C@H](C)[C@H]12 (some centres not stated) | inactive
17 | CC(C)[C@@H]1CC[C@@H](C)C[C@H]1OC(=O)c1ccccc1O | inactive
18 | N#Cc1ccc2c(c1)N(CCCN1CCC(O)CC1)c1ccccc1S2 | inactive
19 | CO[C@H]1C[C@H](O[C@H]2[C@H](C)[C@@H](O[C@@H]3O[C@H](C)C[C@H](N(C)C)[C@H]3OC(C)=O)[C@@H](C)C[C@]3(CO3)C(=O)[C@H](C)[C@@H](OC(C)=O)[C@@H](C)[C@@H](C)OC(=O)[C@@H]2C)O[C@@H](C)[C@@H]1OC(C)=O | inactive
20 | C[C@]12CC[C@@H]3c4ccc(OS(=O)(=O)O)cc4CC[C@H]3[C@@H]1CCC2=O | inactive
21 | Nc1nc2c(c(=O)[nH]1)N(C=O)C(CNc1ccc(C(=O)N[C@@H](CCC(=O)O)C(=O)O)cc1)CN2 (some centres not stated) | inactive
22 | C/C=C(/CC[C@@H](C)[C@H]1CC[C@H]2C3=CC[C@H]4[C@H](C)[C@@H](O)CC[C@]4(C)[C@H]3CC[C@]12C)C(C)C | inactive
23 | OC[C@H]1O[C@@H](n2cnc3c2NC=NC[C@H]3O)C[C@@H]1O | inactive

Row | SMILES | Potency
24 | O=C(O)c1nc(=O)[nH]c(=O)[nH]1 | inactive
25 | C=CCSSSCC=C | inactive
26 | CS(=O)(=O)Nc1cc2occ(NC=O)c(=O)c2cc1Oc1ccccc1 | inactive
27 | CC(C(=O)O)c1ccc(C2CCCCC2)c2ccccc12 (configuration not stated) | inactive
28 | CC[C@H](C)[C@H](NC(=O)[C@H](Cc1ccccc1)NC(=O)[C@H](C)NC(=O)[C@H](CC(=O)O)NC(=O)[C@H](CCCCN)NC(=O)[C@H](CO)NC(=O)[C@@H]1CCCN1C(=O)[C@@H]1CCC(=O)N1)C(=O)NCC(=O)N[C@@H](CC(C)C)C(=O)N[C@@H](CCSC)C(N)=O ([pGlu]PSKDAFIGLM-NH2) | inactive
29 | Cc1cccc(C)c1NC(=O)NC1=CCCN1C | inactive
30 | Cn1cc(NC(=O)c2cc(NC(=O)c3cc(NC=O)cn3C)cn2C)cc1C(=O)NCCC(=N)N | inactive
31 | CCCCCCCCCCCCCCCC(=O)O[C@@H]1[C@@H](O)[C@@H](O)[C@@H]([C@H](NC(=O)[C@@H]2C[C@@H](CCC)CN2C)[C@H](C)Cl)O[C@@H]1SC | inactive
32 | Cc1cccc(Nc2ncccc2C(=O)O)c1C | inactive
33 | NCCCNCCCCNC(=O)C(O)NC(=O)CCCCCCN=C(N)N (configuration not stated) | inactive
34 | CC1(C)C2CC[C@]3(C)[C@H](C(=O)C=C4[C@@H]5C[C@@](C)(C(=O)O)CC[C@]5(C)CC[C@]43C)[C@@]2(C)CC[C@@H]1O[C@H]1O[C@H](C(=O)O)[C@@H](O)[C@H](O)[C@H]1O[C@@H]1O[C@H](C(=O)O)[C@@H](O)[C@H](O)[C@H]1O (some centres not stated) | inactive
35 | CN1c2c(nc(N)[nH]c2=O)NCC1CNc1ccc(C(=O)NC(CCC(=O)O)C(=O)O)cc1 (configuration not stated) | inactive
36 | Oc1cc(O)cc(O)c1 | inactive
37 | NC(=O)OCC(O)COc1ccc(Cl)cc1 (configuration not stated) | inactive
38 | O=C1NC(=O)[C@H]2[C@@H]1[C@@H]1C=C[C@H]2C1 | inactive
39 | CC(C)[C@H](N)C(=O)OCC(CO)OCn1cnc2c(=O)[nH]c(N)nc21 (some centres not stated) | inactive
40 | Cc1ncc(C[n+]2csc(CCOP(=O)(O)OP(=O)(O)O)c2C)c(N)n1 | inactive
41 | NCCCC[C@H](N)C(=O)O | inactive
42 | CNCC(O)c1ccc(OC(=O)C(C)(C)C)c(OC(=O)C(C)(C)C)c1 (configuration not stated) | inactive
